# In PubChem BioAssay AID504832 (National Center for Advancing Translational Sciences (NCATS), 2011):
# Among all 310,000 compounds or so, about 18,000 (5.8%) were called active. About 22% were inconclusive and are not listed. This is one part of a sample in which actives are shown more often than they occur. The call rests on the fitted dose curve; in most records, active means well fitted inhibition curve with a large enough effect; inconclusive means small, poorly fitted or top-dose-only effect, or another doubt; inactive means no such curve, though single readings can be large or run the other way.
# Test: Primary qHTS for delayed death inhibitors of the malarial parasite plastid, 48 hour incubation
# Settings: P. falciparum luciferase growth in erythrocytes; series mostly up to 28.7 µM; activity change, negative = inhibition: at the top concentration
# Procedure, shortened: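 Here the parasites carry a stable luciferase gene and grow inside erythrocytes in Albumax-based RPMI medium with compound for one erythrocytic cycle. Activity is scored as loss of luminescent signal.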
# On the % scale 0 is the no-effect control and ±100 the full control effect; potency means the concentration at half of the fitted maximal effect.
SMILES,"activity change, negative = inhibition",Potency
COCCCn1c(SCC(=O)NC2CCCC2)nnc1-c1ccccc1,0.923% (inactive),–
COc1ccc(Cl)cc1C(=O)NNC(=S)NC1CCCC1,-17.5% (inactive),–
Cc1cc(NC(=O)CCC(=O)N(Cc2ccccc2)C(C(=O)NC2CCCC2)c2ccc(C)o2)no1 (stereo unspecified),-18.2% (inactive),–
O=C(NCCc1c[nH]c2ccccc12)C(=O)NCC1CCCO1 (stereo unspecified),13.2% (inactive),–
Cn1c(=O)c2ccccc2n(CC(=O)Nc2ccc3c(c2)OCCO3)c1=O,-17.8% (inactive),–
CC(=O)Nc1ccc(NC(=O)CSc2nnc(C3CC3)n2-c2ccccc2)cc1,-3.28% (inactive),–
COc1ccc(C)cc1N(C(=O)Cn1nnc(-c2ccc(C)o2)n1)C(C(=O)NC1CCCC1)c1ccncc1 (stereo unspecified),–,5.22 µM (active)
COc1ccccc1N1CC(C(=O)Nc2nnc(SCC(=O)NCC3CCCO3)s2)CC1=O (stereo unspecified),-23.4% (inactive),–
Cn1nccc1C(=O)NC1CCCc2c1cnn2-c1ccccc1F (stereo unspecified),-4.57% (inactive),–
Oc1c(CN2CCCC2)cc(COCc2ccccc2)c2cccnc12,–,0.657 µM (active)
CC(=O)Nc1cccc(NC(=O)c2ccc3c(c2)CCN3S(C)(=O)=O)c1,11.6% (inactive),–
O=C(CNC(=O)c1ccc(F)cc1)c1ccccc1,138% (inactive),–
CCN1CCCC1CNc1ncnc2c1[nH]c1ccc(F)cc12 (stereo unspecified),–,2.33 µM (active)
COc1cccc(C(=O)NNS(=O)(=O)c2ccc(F)cc2)c1,23.1% (inactive),–
O=[N+]([O-])c1ccc(N/N=C2/CCCCC2c2ccccn2)c([N+](=O)[O-])c1 (stereo unspecified),2.85% (inactive),–
Cc1cccc(NC(=O)Nc2nnc(-c3ccccc3)o2)c1,10.4% (inactive),–
CCOC(=O)c1cccc(NS(=O)(=O)c2c(C(=O)N3CCCCCC3)c(C)n(C)c2C)c1,-12.8% (inactive),–
O=C1[C@H]2[C@@H](c3ccc(F)cc3)N3C(=O)N(c4ccc(C(F)(F)F)cc4)C(=O)[C@@]3(Cc3ccccc3)[C@H]2C(=O)N1C1CCCCC1,–,4.65 µM (active)
O=C(Nc1ccc(N2CCN(C(=O)c3ccccc3)CC2)c(Cl)c1)c1ncn[nH]1,–,11.7 µM (active)
CC(OC(=O)c1cc2ccccc2o1)C(=O)Nc1ccc(N2CCOCC2)cc1 (stereo unspecified),-9.79% (inactive),–
Cc1cc(C)cc(OCc2nnc(SCC(=O)Nc3ccccc3)o2)c1,-7.32% (inactive),–
O=C(O)c1ccccc1C(=O)Nc1nc(-c2ccccc2)cs1,1.55% (inactive),–

SMILES,"activity change, negative = inhibition",Potency
O=C(CSc1nnc(-c2ccco2)n1Cc1ccccc1)NC(=O)NCc1ccco1,–,10.4 µM (active)
COc1cccc(N(CC(=O)NC2CCCC2)C(=O)Cn2nnc(-c3ccc(C)cc3)n2)c1,-15.8% (inactive),–
CC(=O)Oc1ccc(-c2nc3c(C)cccc3c(=O)o2)cc1,-7.88% (inactive),–
Cc1ccc2nc(SCC(=O)Nc3cccc4ccccc34)nc(=O)n2c1,-6.05% (inactive),–
COc1ccc(CNS(=O)(=O)c2ccc(NC(=O)N3CCCCC3)cc2)cc1,-5.79% (inactive),–
CCN1CCN(Cc2c(O)ccc3c(=O)c(-c4ccc(OC)c(OC)c4)c(C(F)(F)F)oc23)CC1,–,7.38 µM (active)
CC1CN(C(=S)Nc2ccccc2F)CC(C)O1 (stereo unspecified),-5.26% (inactive),–
Cc1ccc(N(Cc2ccccc2O)C(=O)c2ccccc2F)cc1,–,9.28 µM (active)
CC(C)NC(=O)C(c1ccc(F)cc1)N(C(=O)CCC(=O)Nc1ccccn1)c1ccccc1F (stereo unspecified),20.9% (inactive),–
CC(=O)c1cc(CN2CCC(n3nccc3NC(=O)c3ccccc3Cl)CC2)cs1,-13.4% (inactive),–
Cc1ccc(Cc2nnc(SCC(=O)Nc3ccc(C)cc3C)[nH]c2=O)cc1,10.8% (inactive),–
Cc1nc2ccccc2c2oc(C(=O)NCC3CCCO3)cc12 (stereo unspecified),2.28% (inactive),–
Cc1ccc2[nH]c(=O)c(CN(C)S(=O)(=O)c3cccc4nonc34)cc2c1,21.1% (inactive),–
Cc1ccc(C(=O)N/C(=C\c2ccc(F)cc2)C(=O)NCCN2CCOCC2)cc1,17.7% (inactive),–
CC(C)N(C(=O)c1ccc(-c2ccccc2F)cc1)C(C)C,–,10.4 µM (active)
Cc1cn([C@H]2CC(F)[C@@H](CO)O2)c(=O)[nH]c1=O (stereo partly specified),0.676% (inactive),–
COc1ccc(C(=O)NC(=S)Nc2ccc(N3CCCC3)cc2)cc1OC,2.93% (inactive),–
CCCCN(CC)C(=O)c1ccc2c(c1)OCO2,-5.43% (inactive),–
O=C(NCCCO)c1cc2c([nH]c3ccccc32)c(-c2ccc(F)cc2)n1,–,9.28 µM (active)
COc1cc(Cl)c(C)cc1NC(=O)CN1CCCCCC1,3.43% (inactive),–
O=C(CSc1nc(=O)n2ccccc2n1)Nc1ccc2c(c1)OCCO2,38.7% (inactive),–
COc1ccc(NC(=O)CCC(=O)N2CCN(S(=O)(=O)c3ccc(C)cc3)CC2)c(OC)c1,-9.09% (inactive),–

SMILES,"activity change, negative = inhibition",Potency
COc1cnc(-c2ccccn2)nc1Oc1ccc(C(C)(C)C)cc1,–,1.65 µM (active)
CC1(C)O[C@H]2CC(=O)OCC23[C@H]2CC[C@@]4(C)[C@H](c5ccoc5)OC(=O)[C@H]5O[C@]54[C@]2(C)C(=O)C[C@@H]13 (stereo partly specified),-1.57% (inactive),–
Cc1ccc(OCCCC(=O)Nc2ccc(S(=O)(=O)Nc3cc(C)nc(C)n3)cc2)cc1,-5.9% (inactive),–
Cc1nc(NC(=O)c2ccc3c(c2)OCCO3)ccc1Br,324% (inactive),–
O=C(CCl)Nc1ccc(Sc2ccc(NC(=O)CCl)cc2)cc1,–,3.29 µM (active)
Cc1ccc(NC(=S)NC2CCCC2)cc1,43.2% (inactive),–
CCc1ccccc1OCC(=O)Nc1ccc(C)c(S(=O)(=O)N2CCCCCC2)c1,–,10.4 µM (active)
COc1ccccc1-n1nnnc1SCC(=O)NC(=O)Cc1ccccc1,-5.56% (inactive),–
O=C(Nc1cccc(Cl)c1Cl)c1ccccc1NC(=O)C1CC=CCC1C(=O)O (stereo unspecified),3.31% (inactive),–
Cc1ccccc1NC(=O)C(C)OC(=O)CCC(=O)N(CC(C)C)c1c(N)n(CC(C)C)c(=O)[nH]c1=O (stereo unspecified),-7.74% (inactive),–
CCN(CC)S(=O)(=O)c1ccc(N2CCOCC2)c(NC(=O)C2CSC3(C)CCC(=O)N23)c1 (stereo unspecified),0% (inactive),–
CC(C)Cn1c(N)c(C(=O)COC(=O)C2CCCN2C(=O)c2cccs2)c(=O)n(C)c1=O (stereo unspecified),8.16% (inactive),–
Cc1ccc(S(=O)(=O)CC(=O)NC(C)c2ccccc2)cc1 (stereo unspecified),21.6% (inactive),–
Cn1c(=O)c2[nH]c(NCC3CCCO3)nc2n(-c2ccccc2)c1=O (stereo unspecified),-0.65% (inactive),–
CN=C1S/C(=C\c2c(OC)cc(OC)cc2OC)C(=O)N1C,4.88% (inactive),–
COc1ccc(C(=O)NC(C)CCc2ccccc2)c(OC)c1 (stereo unspecified),-23.8% [at 0.00184 µM] (inactive),–
CC(=O)Nc1ccc(NC(=O)CC2CCCC2)cc1,36% (inactive),–
COc1ccc(/C=N/Nc2nc(-c3ccc(C)cc3)c(C#N)c(=O)[nH]2)cc1,-6.4% (inactive),–
CCN(CC)CCCNC(=O)c1c(O)c2cc(F)cc3c2n(c1=O)C(C)CC3 (stereo unspecified),0% (inactive),–
O=C(c1ccc(Cl)c(Cl)c1)N1CCCC1,18.7% (inactive),–
O=C(Cc1ccc(Cl)cc1)NC(=S)Nc1ccccc1O,7.57% (inactive),–
CC1CC(=S)Nc2ccccc2N1Cc1ccccc1 (stereo unspecified),–,10.4 µM (active)
